Results on 23 compounds are retold here after PubChem BioAssay.

In experiment [1] the target is Tumor necrosis factor receptor superfamily member 10B (Homo sapiens) (UniProt O14763). Description: viability loss of caspase-8 NB7 cells with TRAIL – with/without TRAIL, luminescence panel, confirmation (AID 651596). As to conditions: NB7 neuroblastoma + caspase-8, TRAIL sensitization, NB7 Caspase-8, with TRAIL, mean of runs, at 10 µM, stronger effect = higher value.
Assay in experiment [2]: as above
To be noted: NB7 neuroblastoma + caspase-8, without TRAIL, NB7 Caspase-8, without TRAIL, mean of runs, at 10 µM.

Tumor necrosis factor receptor superfamily member 10B (Homo sapiens), sequence (O14763 whole entry, looked up): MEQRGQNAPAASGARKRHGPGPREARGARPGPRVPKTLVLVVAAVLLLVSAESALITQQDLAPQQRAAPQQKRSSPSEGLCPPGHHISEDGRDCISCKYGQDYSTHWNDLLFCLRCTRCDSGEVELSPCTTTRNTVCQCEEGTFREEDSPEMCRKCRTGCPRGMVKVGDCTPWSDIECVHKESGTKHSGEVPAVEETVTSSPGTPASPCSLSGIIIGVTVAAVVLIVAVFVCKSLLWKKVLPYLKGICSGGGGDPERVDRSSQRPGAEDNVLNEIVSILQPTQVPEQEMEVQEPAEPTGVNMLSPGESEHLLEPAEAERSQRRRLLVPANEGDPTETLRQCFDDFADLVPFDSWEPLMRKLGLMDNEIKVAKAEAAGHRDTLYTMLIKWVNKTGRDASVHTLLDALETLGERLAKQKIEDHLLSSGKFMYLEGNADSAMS

On to `C#CCN(C[C@@H]1[C@@H](OC(=O)NCC2CCCCC2)[C@@H](OC(=O)NCC2CCCCC2)Cn2c(=O)ccc(=O)n21)S(=O)(=O)c1ccc(C)cc1`, for which the activity worked out at 97.7% in experiment [1] and 98.3% in experiment [2].
With `COc1ccccc1NC(CC(=O)c1ccccc1)C(=O)OCC(=O)c1ccc(F)cc1` (stereo unspecified), the activity is 69.5% in experiment [1] and 65.9% in experiment [2].
In the same order, the values of `Cc1ccc(C(C)C)c(OCC(=O)Nc2ccc3c(c2)nc(CCN2CCCCC2)n3C)c1` are 7.92% and 39.4%.
In the same order, the values of `N#Cc1ccccc1N/C=C/C(=O)c1ccc(Cl)cc1` are 48.7% and 53.1%.
For the compound `CC(C)(C)c1ccc(O)c(/C=N\O)c1`, the activity was found to be 60.4% in experiment [1] and 72.9% in experiment [2].
Take `COc1ccc(C(=O)Nc2cccc(/C=C/c3nc4ccccc4c(=O)[nH]3)c2)cc1`: the figures for the activity in experiment [1] and in experiment [2] were 73.5% and 60.9%, respectively.
For the compound `O=c1c2c(nc3cc(-c4ccc(F)cc4)[nH]n13)CCCC2`, the activity in experiment [1] is 71.5%; in experiment [2], 68.3%.
For the compound `COc1ccc(C2C(C(=O)N3CCN(c4ccccc4F)CC3)c3ccccc3C(=O)N2C)cc1` (stereo unspecified), the values for the activity in experiment [1] and in experiment [2] were 74.5% and 59%, respectively.
Consider `O=C(CSC(=S)N1CCCCC1)c1ccccc1`, for which the activity in experiment [1] is 50.8%; in experiment [2], 35.2%.
As for `Cc1ccc(NC(=O)c2nc(S(=O)(=O)Cc3ccccc3)ncc2Cl)cc1`, the activity amounted to 83.5% in experiment [1] and 96.1% in experiment [2].
As to `CCOC(=O)c1cnc2c(Cl)c(Cl)ccc2c1N1CCN(C)CC1`, the results for the activity in experiment [1] and in experiment [2] were 39.3% and 43%, respectively.
As to `Brc1ccc(-c2nc(N/N=C/c3cccnc3)c3ccccc3n2)cc1`, the activity was found to be 93.5% in experiment [1] and 89.7% in experiment [2].
With `CC(C)Nc1ncnc2c1cnn2-c1ccc(Cl)cc1`, the activity in experiment [1] worked out at 60.6%; in experiment [2], 67.4%.
`CCc1ccc(/C=N/NC(=O)c2c[nH]c3ccccc23)s1`: the activity was 21.7% in experiment [1] and 20.4% in experiment [2].
In the same order, the values of `O=C(NC(=S)N1CCN(c2ccc(C(F)(F)F)cc2[N+](=O)[O-])CC1)c1cccs1` are 60.9% and 62.1%.
For the compound `CC(C)(C)C(=O)Nc1cccc(-c2nc3ccccc3c(=O)o2)c1`, the activity in experiment [1] was found to be 59.2%; in experiment [2] it was 61.9%.
As to `CC(C)(C)C(=O)Nc1ccc(-c2cn3ccsc3n2)cc1`, the activity was determined as 95.7% in experiment [1] and 95.8% in experiment [2].
In the same order, the values of `Cc1ccc(-c2ccccc2NC(=O)CCl)o1` are 47.4% and 64.3%.
Take `Cc1cccc(N(Cc2ccccc2)C(=O)CCl)c1`: the activity was found to be 99% in experiment [1] and 99.1% in experiment [2].
Regarding `COc1ccc2nc(-c3ccccn3)ccc2c1`, the figures for the activity in experiment [1] and in experiment [2] were 82.1% and 77.5%, respectively.
Turning to `c1ccc2oc(-c3csc(N4CCOCC4)n3)cc2c1`, the activity is 67.7% in experiment [1] and 51.3% in experiment [2].
As for `Cn1c(=O)[nH]c(=O)c2c1nc([N+](=O)[O-])n2Cc1ccccc1`, the activity in experiment [1] is 60.5%; in experiment [2] it was 96.2%.
Turning to `C=C(C)[C@@H]1C2=CC(C(=O)OC)=C(C[C@H](C(=C)C)[C@H]3O[C@H]3C3=C[C@H]1OC3=O)O2`, the activity was found to be 72.2% in experiment [1] and 96% in experiment [2].
